Data as given in the supplement of paper PMC11732987, “Enantioselective OTUD7B fragment discovery through chemoproteomics screening and high-throughput optimisation” (Communications Chemistry, 2025).

Columns and labels:
Assay in all cases: log2 ratio of Biotin-Ahx-Ub-VS probe labelling (fragment/DMSO); higher = less target engagement (more negative = stronger competition), active = hit call of the paper (q ≤ 0.05, log2 ratio ≤ -1)
Conditions in all cases: compound concentration: 200 uM; treatment time: 3 h
USP34 = USP34 (UniProt Q70CQ2)
Sequence of USP34 (Q70CQ2 whole entry, the tested form may be a part): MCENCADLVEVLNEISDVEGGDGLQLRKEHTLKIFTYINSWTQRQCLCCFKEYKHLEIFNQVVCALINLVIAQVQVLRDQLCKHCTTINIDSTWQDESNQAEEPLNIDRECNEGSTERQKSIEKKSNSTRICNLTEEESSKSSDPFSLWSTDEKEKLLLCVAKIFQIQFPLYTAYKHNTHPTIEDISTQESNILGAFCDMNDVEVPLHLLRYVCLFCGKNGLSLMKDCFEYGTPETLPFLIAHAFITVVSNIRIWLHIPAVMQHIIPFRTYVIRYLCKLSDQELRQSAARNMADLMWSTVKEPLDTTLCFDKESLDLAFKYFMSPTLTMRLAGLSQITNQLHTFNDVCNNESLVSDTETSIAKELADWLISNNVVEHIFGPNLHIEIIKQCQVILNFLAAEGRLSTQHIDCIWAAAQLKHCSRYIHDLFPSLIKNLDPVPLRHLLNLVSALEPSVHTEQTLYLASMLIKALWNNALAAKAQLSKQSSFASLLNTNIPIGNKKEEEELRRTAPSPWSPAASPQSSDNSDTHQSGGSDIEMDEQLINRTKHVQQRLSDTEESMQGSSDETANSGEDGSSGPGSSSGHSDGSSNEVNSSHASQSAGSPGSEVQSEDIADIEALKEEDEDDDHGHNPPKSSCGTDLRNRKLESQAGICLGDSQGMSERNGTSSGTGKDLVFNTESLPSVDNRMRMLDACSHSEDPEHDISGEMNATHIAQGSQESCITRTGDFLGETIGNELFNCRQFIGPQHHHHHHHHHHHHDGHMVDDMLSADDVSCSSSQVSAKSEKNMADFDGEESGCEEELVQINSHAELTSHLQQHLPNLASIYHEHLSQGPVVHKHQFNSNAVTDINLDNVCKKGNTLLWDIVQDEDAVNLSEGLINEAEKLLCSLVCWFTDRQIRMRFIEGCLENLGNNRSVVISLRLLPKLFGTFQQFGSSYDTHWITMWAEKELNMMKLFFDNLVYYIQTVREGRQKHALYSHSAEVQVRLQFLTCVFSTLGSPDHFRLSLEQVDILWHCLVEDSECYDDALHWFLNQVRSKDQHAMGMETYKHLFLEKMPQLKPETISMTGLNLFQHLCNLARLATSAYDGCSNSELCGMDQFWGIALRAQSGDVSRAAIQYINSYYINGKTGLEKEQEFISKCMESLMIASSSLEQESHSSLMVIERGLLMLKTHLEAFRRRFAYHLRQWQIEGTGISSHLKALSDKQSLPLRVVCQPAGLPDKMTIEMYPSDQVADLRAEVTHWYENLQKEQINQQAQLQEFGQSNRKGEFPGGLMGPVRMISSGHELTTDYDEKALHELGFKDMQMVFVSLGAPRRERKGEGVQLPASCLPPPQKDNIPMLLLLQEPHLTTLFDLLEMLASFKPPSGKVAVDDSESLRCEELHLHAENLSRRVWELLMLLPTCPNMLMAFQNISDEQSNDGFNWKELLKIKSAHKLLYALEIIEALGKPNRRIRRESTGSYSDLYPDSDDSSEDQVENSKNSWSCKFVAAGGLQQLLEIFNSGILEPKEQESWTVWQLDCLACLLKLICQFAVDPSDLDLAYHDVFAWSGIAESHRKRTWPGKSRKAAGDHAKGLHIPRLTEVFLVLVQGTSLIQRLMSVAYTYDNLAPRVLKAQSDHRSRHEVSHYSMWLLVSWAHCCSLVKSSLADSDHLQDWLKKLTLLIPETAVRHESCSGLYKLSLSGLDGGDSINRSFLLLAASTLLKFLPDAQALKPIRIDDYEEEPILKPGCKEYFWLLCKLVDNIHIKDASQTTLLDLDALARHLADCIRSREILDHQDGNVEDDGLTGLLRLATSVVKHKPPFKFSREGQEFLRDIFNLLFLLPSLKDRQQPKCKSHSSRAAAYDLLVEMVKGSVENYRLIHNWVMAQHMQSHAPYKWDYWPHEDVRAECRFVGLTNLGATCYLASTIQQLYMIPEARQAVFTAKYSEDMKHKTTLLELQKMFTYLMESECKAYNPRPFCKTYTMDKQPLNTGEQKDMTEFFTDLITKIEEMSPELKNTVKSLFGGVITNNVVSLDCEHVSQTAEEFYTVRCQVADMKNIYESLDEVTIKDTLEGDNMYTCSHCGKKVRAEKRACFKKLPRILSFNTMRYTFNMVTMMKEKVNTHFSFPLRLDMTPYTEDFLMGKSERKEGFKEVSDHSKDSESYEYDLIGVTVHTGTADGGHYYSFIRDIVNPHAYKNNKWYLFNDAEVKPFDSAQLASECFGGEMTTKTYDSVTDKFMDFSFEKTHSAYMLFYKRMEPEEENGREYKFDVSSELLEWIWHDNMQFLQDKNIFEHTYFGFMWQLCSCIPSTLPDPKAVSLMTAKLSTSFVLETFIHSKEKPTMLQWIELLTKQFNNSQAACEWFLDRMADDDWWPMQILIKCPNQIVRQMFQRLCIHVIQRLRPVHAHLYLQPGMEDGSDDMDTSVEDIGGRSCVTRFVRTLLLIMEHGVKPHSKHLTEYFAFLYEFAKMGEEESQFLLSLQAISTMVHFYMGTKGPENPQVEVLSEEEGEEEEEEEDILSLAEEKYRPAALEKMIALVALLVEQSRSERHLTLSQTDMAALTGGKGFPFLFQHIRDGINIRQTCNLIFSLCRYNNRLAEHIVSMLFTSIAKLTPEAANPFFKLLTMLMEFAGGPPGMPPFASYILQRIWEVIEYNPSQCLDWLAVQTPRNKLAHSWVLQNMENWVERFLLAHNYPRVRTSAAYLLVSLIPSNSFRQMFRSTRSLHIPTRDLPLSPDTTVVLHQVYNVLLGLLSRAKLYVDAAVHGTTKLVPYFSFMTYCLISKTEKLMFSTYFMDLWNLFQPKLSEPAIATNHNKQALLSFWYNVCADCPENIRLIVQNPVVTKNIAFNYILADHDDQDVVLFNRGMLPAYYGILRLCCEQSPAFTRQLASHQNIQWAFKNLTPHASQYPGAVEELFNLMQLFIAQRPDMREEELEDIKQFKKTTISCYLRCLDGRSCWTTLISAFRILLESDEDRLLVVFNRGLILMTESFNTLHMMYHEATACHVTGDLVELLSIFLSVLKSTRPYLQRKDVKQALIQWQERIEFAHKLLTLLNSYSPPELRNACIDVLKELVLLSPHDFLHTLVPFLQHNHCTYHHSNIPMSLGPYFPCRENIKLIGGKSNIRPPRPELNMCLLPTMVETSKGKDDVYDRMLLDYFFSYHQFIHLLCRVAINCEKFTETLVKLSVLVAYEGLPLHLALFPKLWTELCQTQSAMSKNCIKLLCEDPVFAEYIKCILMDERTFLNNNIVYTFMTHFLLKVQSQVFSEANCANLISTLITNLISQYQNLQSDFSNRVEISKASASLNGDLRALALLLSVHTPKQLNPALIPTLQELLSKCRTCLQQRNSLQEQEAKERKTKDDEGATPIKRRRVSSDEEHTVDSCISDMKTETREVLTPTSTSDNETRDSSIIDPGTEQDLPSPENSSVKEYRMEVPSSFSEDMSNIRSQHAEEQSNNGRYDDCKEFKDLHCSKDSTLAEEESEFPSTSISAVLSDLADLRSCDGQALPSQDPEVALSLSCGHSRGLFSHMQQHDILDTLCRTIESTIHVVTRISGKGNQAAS
In short: (§1)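 Fragment (200 µM) or vehicle was incubated for 3 h with triplicate HEK293T lysate samples of 495 µg, which were then treated with Biotin-Ahx-Ub-VS at 0.5 µM final for 1 h. Labelled DUBs were enriched on NeutrAvidin, digested with LysC and trypsin, and analysed by diaPASEF LC-MS/MS. Values are average log2 fragment/vehicle ratios from an unpaired t-test on global-median-normalised Spectronaut label-free quantities, using proteins with ≥2 unique peptides.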

USP36 = target: T1, USP36 (UniProt Q9P275)
T1 sequence (whole entry): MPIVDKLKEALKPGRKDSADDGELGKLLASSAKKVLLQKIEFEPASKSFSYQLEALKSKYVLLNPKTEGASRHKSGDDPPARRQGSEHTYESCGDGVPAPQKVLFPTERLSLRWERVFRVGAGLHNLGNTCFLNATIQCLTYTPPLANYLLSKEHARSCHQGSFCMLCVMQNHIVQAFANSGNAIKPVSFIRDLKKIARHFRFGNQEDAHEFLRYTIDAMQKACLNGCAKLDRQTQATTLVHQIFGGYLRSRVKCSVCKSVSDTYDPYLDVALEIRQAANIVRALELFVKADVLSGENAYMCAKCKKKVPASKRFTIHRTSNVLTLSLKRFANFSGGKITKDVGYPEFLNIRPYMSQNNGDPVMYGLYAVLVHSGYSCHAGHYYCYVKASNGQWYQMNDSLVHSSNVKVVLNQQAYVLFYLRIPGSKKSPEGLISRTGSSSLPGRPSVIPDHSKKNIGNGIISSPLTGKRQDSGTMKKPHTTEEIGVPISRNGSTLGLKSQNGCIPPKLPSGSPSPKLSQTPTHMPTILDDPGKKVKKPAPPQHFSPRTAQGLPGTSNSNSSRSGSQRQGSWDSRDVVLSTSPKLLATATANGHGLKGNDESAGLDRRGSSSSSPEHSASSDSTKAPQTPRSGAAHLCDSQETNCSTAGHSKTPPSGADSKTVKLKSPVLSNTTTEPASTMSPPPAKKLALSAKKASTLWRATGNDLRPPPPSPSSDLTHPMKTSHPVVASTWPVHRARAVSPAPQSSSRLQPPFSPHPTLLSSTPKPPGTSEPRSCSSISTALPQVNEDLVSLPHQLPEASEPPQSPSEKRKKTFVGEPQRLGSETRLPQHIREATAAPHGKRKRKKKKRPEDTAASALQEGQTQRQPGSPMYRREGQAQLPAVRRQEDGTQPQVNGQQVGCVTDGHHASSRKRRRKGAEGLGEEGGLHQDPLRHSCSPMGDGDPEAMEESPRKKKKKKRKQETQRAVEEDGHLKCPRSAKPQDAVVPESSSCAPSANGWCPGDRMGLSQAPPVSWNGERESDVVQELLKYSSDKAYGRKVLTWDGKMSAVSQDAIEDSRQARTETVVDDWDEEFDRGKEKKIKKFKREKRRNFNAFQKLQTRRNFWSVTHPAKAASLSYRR
In short: as §1

USP38 = target: T2, USP38 (UniProt Q8NB14)
T2 sequence (whole entry): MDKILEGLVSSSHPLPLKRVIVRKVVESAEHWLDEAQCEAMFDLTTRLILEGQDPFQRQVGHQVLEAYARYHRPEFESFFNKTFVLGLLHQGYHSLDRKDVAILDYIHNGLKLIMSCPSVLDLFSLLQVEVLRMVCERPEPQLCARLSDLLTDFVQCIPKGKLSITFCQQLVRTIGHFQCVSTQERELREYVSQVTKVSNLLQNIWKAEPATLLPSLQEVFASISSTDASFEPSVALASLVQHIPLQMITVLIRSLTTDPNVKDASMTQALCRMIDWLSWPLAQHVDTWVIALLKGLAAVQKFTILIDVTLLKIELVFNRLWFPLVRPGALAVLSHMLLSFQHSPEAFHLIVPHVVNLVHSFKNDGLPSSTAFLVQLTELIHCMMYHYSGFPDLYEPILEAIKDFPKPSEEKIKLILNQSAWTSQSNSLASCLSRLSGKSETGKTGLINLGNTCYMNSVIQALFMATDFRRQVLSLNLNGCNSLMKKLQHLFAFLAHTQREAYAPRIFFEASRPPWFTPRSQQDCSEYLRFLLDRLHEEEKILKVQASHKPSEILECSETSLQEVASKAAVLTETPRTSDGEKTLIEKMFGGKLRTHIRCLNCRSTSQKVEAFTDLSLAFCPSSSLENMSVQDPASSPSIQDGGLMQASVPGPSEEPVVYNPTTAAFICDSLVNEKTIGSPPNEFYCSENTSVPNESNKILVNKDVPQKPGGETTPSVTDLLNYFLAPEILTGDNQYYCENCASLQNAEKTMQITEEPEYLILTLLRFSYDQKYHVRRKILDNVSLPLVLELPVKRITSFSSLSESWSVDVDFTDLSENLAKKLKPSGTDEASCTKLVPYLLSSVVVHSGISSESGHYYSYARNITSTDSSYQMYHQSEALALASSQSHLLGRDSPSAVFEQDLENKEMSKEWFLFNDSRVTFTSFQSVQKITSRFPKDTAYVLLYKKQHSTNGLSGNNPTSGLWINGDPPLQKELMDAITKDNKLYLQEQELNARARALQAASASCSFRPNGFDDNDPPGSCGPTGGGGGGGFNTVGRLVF
In short: as §1

USP39 = target: T3, USP39 (UniProt Q53GS9)
T3 sequence (whole entry): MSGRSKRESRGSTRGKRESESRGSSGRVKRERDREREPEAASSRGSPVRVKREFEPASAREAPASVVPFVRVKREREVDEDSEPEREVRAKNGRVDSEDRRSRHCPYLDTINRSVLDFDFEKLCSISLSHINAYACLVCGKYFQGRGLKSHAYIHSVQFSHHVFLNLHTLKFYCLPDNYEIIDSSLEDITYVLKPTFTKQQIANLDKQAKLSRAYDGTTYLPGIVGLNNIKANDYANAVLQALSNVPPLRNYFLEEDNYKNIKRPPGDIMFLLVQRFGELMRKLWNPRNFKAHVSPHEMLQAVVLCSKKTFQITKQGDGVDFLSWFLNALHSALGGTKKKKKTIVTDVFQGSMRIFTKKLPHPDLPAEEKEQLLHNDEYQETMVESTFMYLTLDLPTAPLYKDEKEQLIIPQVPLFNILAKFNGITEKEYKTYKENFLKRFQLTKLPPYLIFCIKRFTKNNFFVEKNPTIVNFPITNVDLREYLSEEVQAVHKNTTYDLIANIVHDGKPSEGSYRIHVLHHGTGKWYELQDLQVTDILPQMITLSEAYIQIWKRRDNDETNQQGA
In short: as §1

USP4 = target: T4, USP4 (UniProt Q13107)
T4 sequence (whole entry): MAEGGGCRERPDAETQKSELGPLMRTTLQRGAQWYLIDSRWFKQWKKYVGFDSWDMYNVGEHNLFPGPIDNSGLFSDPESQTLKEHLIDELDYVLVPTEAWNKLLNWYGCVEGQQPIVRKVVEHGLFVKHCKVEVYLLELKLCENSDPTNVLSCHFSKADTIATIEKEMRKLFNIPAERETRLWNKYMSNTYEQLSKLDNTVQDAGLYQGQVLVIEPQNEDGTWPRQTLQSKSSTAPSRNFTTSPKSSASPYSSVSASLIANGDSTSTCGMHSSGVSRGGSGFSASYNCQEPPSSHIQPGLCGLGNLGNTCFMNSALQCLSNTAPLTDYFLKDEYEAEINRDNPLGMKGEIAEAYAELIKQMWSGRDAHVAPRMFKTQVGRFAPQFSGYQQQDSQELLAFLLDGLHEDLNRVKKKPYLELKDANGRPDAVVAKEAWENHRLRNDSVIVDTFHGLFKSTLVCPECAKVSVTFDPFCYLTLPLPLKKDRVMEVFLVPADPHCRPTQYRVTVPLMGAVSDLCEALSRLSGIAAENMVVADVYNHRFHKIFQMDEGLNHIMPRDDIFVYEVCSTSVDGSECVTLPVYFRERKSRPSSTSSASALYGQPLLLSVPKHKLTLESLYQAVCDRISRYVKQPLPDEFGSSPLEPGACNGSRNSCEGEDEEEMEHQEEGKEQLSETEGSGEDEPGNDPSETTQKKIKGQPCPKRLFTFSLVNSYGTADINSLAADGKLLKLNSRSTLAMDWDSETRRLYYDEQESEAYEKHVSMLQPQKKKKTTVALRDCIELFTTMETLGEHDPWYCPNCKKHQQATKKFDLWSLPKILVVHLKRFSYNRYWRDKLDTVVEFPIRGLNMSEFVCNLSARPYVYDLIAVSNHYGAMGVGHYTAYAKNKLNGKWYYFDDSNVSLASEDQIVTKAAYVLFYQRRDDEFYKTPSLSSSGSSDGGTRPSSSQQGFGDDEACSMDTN
In short: as §1

Measured: log2 ratio of Biotin-Ahx-Ub-VS probe labelling

C[C@H]1CN(C(=O)CCl)CCN1C(=O)c1cnn(C)c1.Cl
inactive: USP34 -0.052 | USP36 -0.171 | USP38 -0.0453 | USP39 0.0473 | USP4 -0.115
